Source: PubChem BioAssay
Active and inactive are the calls of the source.

Legend:
[1] = A549 cell viability effects, profiling panel, calcein-AM fluorescence, 48 h, basal (AID 1162); settings: higher = more signal
[2] = adipocyte viability effects, profiling panel, cell-based, 3T3-L1 adipocytes, calcein-AM fluorescence, 48 h, basal (AID 1163); settings: 3T3-L1 adipocytes viability, higher = more signal
[3] = HepG2 cell viability effects, profiling panel, calcein-AM fluorescence, 48 h, basal (AID 1164); settings: higher = more signal
[4] = MM1S cell viability effects, profiling panel, calcein-AM fluorescence, 48 h, basal (AID 1165); settings: higher = more signal;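 also: viability of MM1S multiple myeloma cells under basal unstimulated conditions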
[5] = basal RPMI8226 viability, no added stimulus, profiling panel, cell-based, calcein-AM fluorescence, 48 h, PK04 Diversity Set (AID 1166); settings: RPMI8226 myeloma viability, higher = more signal;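 also: cells grown under basal conditions without added stimulus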
[6] = basal HepG2 mitochondrial membrane potential changes, profiling panel, cell-based, JC-1 fluorescence, 24 h, 100 nL compound (AID 1167); settings: higher = more signal
[7] = basal 3T3-L1 adipocyte mitochondrial potential changes, profiling panel, cell-based, JC-1 fluorescence, 3T3-L1 adipocytes, 24 h, 100 nL compound (AID 1168); settings: JC-1 mitochondrial fluorescence, higher = more signal, called active from +8 up or from −8 down
[8] = basal RPMI8226 mitochondrial membrane potential changes, profiling panel, cell-based, JC-1 fluorescence, 24 h, 100 nL compound (AID 1169); settings: RPMI8226 myeloma, JC-1 mitochondrial potential fluorescence, higher = more signal
[9] = basal MM1S mitochondrial membrane potential changes, profiling panel, cell-based, JC-1 fluorescence, 24 h, 100 nL compound (AID 1170); settings: higher = more signal
[10] = A549 lung cancer cell viability effects, profiling panel, resazurin fluorescence, 24 h, PK04 Diversity Set (AID 1171); settings: higher = more signal, called active from +8 up or from −8 down
Also: test concentration not given here.

| SMILES | z-score [1] | z-score [2] | z-score [3] | z-score [4] | z-score [5] | z-score [6] | z-score [7] | z-score [8] | z-score [9] | z-score [10] |
| --- | --- | --- | --- | --- | --- | --- | --- | --- | --- | --- |
| CC(C)[Si](C#CCCCC#N)(O[C@H](c1ccccc1)c1cn(Cc2ccccc2)nn1)C(C)C | 0.059 | -0.454 | -0.213 | 0.444 | -0.34 | 0.604 | 0.0406 (inactive) | 0.993 | -1.31 | -0.235 (inactive) |
| C=CCN1Cc2ccccc2[C@@H]2OC(c3ccc(OCCCO)cc3)=N[C@]2(CC=C)C1=O | -0.546 | 1.44 | 0.274 | -2.62 | -2.83 | 0.752 | 0.0517 (inactive) | -1.09 | 0.278 | 0.0576 (inactive) |
| O=C1[C@H]2C=C(I)[C@H](C[C@@H]2OCCOCCO)[C@@]12CO2 | -0.461 | -1.03 | -0.773 | -0.582 | -0.537 | -1.77 | -0.473 (inactive) | -0.196 | -0.807 | 0.323 (inactive) |
| O=C1C2C=CC(C(O)C3CC=CCC3)N(Nc3ccccc3)C2C(=O)N1c1ccccc1 (stereo not given) | -1.05 | -0.0629 | -1.2 | -1.13 | -1.14 | -2.47 | -0.858 (inactive) | 0.173 | -1.02 | -0.728 (inactive) |
| C=CCN1C(=O)[C@]2(CCS(=O)(=O)c3ccccc3)N=C(c3ccc(OCCCO)cc3)O[C@@H]2c2ccccc21 | 0.776 | 0.142 | 0.504 | -0.0236 | 0.716 | 0.452 | 1.42 (inactive) | -0.156 | 0.615 | -2.52 (inactive) |
| CCC1=C2CN(Cc3ccccc3)[C@@H](C(=O)Cc3ccccc3)C2C=CCC1 (stereo not given in full) | 0.0398 | 1.47 | -0.342 | 0.435 | -0.96 | 0.821 | 0.152 (inactive) | 0.424 | -0.948 | 0.822 (inactive) |
| CC(C)N1C(=O)c2ccccc2[C@@H](C(=O)NCCN2CCOCC2)[C@@H]1c1ccc(CO)cc1 | 0.281 | -0.973 | 0.135 | -0.551 | 0.165 | -0.247 | -1.26 (inactive) | 0.772 | 0.113 | 0.175 (inactive) |
| O=C(NCc1ccc(F)cc1)[C@H]1C[C@H]2C(=O)NCC(=O)N2[C@H]1c1ccc(O)cc1 | 0.139 | -0.218 | -0.457 | -1.49 | 0.461 | 0.679 | -0.276 (inactive) | 0.683 | 0.318 | 0.54 (inactive) |
| [N-]=[N+]=Nc1ccccc1[C@@H]1OC(c2ccc(OCCCO)cc2)=N[C@]1(Cc1ccccc1)C(=O)N1CCCCC1 | -0.523 | -0.0528 | -0.822 | -2.91 | -4.32 | 0.408 | 1.87 (inactive) | -1.17 | -2.19 | -1.61 (inactive) |
| COCCOC(=O)N1C(=O)[C@@]2(c3cc(C#CC4=CCCCC4)ccc31)[C@H](c1ccccc1OCCO)N1[C@H](c3ccccc3)[C@H](c3ccccc3)OC(=O)[C@H]1[C@@H]2C(=O)NC[C@H](O)c1ccccc1 | -1.86 | 1.44 | -0.529 | -3.08 | -3.9 | 0.315 | 2.5 (inactive) | -0.817 | -1.07 | -1.59 (inactive) |
| CCCCCCc1nc(Cc2cc(OC)c(OC)c(OC)c2)cc2c1[Si](C(C)C)(C(C)C)OC2 | -1.79 | 0.5 | 0.0671 | -3.02 | -4.45 | 0.785 | 0.705 (inactive) | -1.06 | -0.48 | 1.64 (inactive) |
| O=C(O)[C@@H]1[C@@H]2C(=O)N(c3ccccc3)C(=O)[C@@H]2C[C@@H]1Sc1ccccc1 | -0.653 | -0.832 | -1.32 | -0.939 | -0.616 | -0.829 | -0.867 (inactive) | 0.718 | -0.773 | 0.0964 (inactive) |
| O=C(NCCN1CCOCC1)[C@@H]1c2ccccc2C(=O)N(Cc2ccccc2Cl)[C@H]1c1ccc(CO)cc1 | 0.53 | -0.249 | 1.15 | -0.142 | 0.125 | 3.16 | 0.64 (inactive) | -0.695 | -0.408 | 0.59 (inactive) |
| C[C@@H]1NC(=O)[C@@H](Cc2ccccc2)NC(=O)[C@@]23C(=O)N[C@@H](Cc4ccccc4)C2[C@H](C)[C@@]2(C)O[C@H]2C3/C=C/C/C=C\CNC1=O (stereo not given in full) | -0.312 | 0.599 | -0.543 | 0.18 | -0.377 | -1.36 | -0.308 (inactive) | -0.0163 | 1.09 | -0.879 (inactive) |
